From PubChem BioAssay (NCI) come the findings set out here.

Compounds without any hit were thinned out: in the full panel of roughly 83,000, 20% have a hit.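 In brief: 96-well plates, 48 h treatment, single concentration, percent growth endpoint.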 Activity calls are given as the source filed them. Rule for the calls: active = growth percent below 10; inactive = the rest.

In one assay the test system is HCC-2998 colon. Put plainly: NCI-60 one-dose screen, 48 h (100 = growth as untreated, 0 = no growth, -100 = all killed). The settings on record: 10 µM.
Regarding `CCCS(=O)(=O)c1oc(-c2ccc(F)cc2)nc1S(=O)(=O)c1ccc(F)cc1`, the growth is -59.8% (active).
On the same count and under the same terms, as for `CC(C)CCSc1nc(NC2CC2)c(C#N)c(-c2ccc(C(C)C)cc2)n1`, the figure is 115% (inactive).
`Cc1ccc(-c2nc3ccc(C(=O)N=Nc4c(O)[nH]c5ccc([N+](=O)[O-])cc45)cc3[nH]2)cc1`: the growth was 54% (inactive).

For another assay, the system named is KM12 colon. Described as above. As to conditions: 10 µM.
As to `CN1CCN(c2ccc(Nc3nc(N4CCN(S(=O)(=O)c5ccc(F)cc5)CC4)c4sccc4n3)cc2)CC1`, the growth is -74.8% (active).
Same read-out and setting: as for `CCCCCc1ccc(S(=O)(=O)Nc2cc(-c3csc(N(C)C(C)=O)n3)ccc2N2CCN(C)CC2)cc1`, the figure is 46.3% (inactive); as for `CN1CCN(c2ccc(Nc3nc(NCCCNC(=O)C4CCCCC4)c4sccc4n3)cc2)CC1`, 63.7% (inactive); as for `N[C@@H](CSSC[C@H](N)C(=O)Nc1ccc(OCC2CCCC2)cc1)C(=O)Nc1ccc(OCC2CCCC2)cc1`, -80.6% (active).
On the same count and under the same terms, as for `COc1ccc2nc(Cl)c(-c3cc(-c4ccccc4)nc(=O)[nH]3)cc2c1`, the figure is 18.3% (inactive).
For `O=C(Nc1ccc(OCc2ccccc2)cc1)Nc1ccc(Cl)c(C(F)(F)F)c1`, the growth is 1.83% (active).
With `COc1ccc2[nH]c(O)c(N=NC(=O)COc3ccc(NC(=O)Nc4ccc(Cl)cc4)cc3)c2c1`, the growth is 4.25% (active).
Still for that read-out and setting: as for `Cc1cc2c(c(O)c1Br)-c1ncoc1C(=O)[C@]1(C)CC[C@H](C(C)C)[C@H]21`, the figure is 20% (inactive); as for `CCN1CCN(c2ccc(NC(=O)Nc3ccc4c(c3F)CCN4c3ccnc(C(=O)NC)c3)cc2C(F)(F)F)CC1`, -83.3% (active); as for `O=C1Nc2ccc(F)cc2/C1=C/c1cccc(OCc2ccccc2)c1`, 19% (inactive).
The same measure, in the same setting: as for `Cc1ccc(NC(=O)c2ccc(-n3c(=O)[nH]c4ccccc4c3=O)cc2)cc1`, the figure is 96.7% (inactive).
Same read-out and setting: as for `O=C(Nc1ccncc1)c1ccc(-n2c(=O)[nH]c3ccccc3c2=O)cc1`, the figure is 110% (inactive); as for `Cc1ccc(-c2cc(-c3cc4ccccc4nc3Cl)[nH]c(=S)n2)cc1`, 61.6% (inactive); as for `O=C(c1ccc(Cl)cc1)C1[C@H](c2ccc(Br)cc2)[C@@H](c2ccccc2)NC12C(=O)Nc1ccc(Cl)cc12` (stereo not given in full), -26.6% (active).
With `O=C(O)CCCCCCCCCCN1C(=O)/C(=C/c2cnc(-c3ccc(Cl)cc3)s2)SC1=S`, the growth is 14% (inactive).
The same measure, in the same setting: as for `CN1CCN(c2ccc(Nc3nc(N4CCN(S(=O)(=O)c5ccc(Cl)cc5)CC4)c4sccc4n3)cc2)CC1`, the figure is -15.3% (active); as for `CN1CCN(c2ccc(C(=O)/C=C/c3cc(Br)ccc3F)cc2)CC1`, 8.8% (active); as for `O=c1nc(-c2ccccc2)cc(-c2cc3ccccc3nc2Cl)[nH]1`, -15.4% (active).
`CC1=C2C(=C[C@@](C)(CO)[C@@H]2O)/C(=N\N)[C@](C)(O)C12CC2`: the growth is 7.94% (active).
The same measure, in the same setting: as for `O=C(c1ccc(O)cc1)C1[C@H](c2ccc(Br)cc2)[C@@H](c2ccccc2)NC12C(=O)Nc1ccc(Br)cc12` (stereo not given in full), the figure is -24.7% (active); as for `COc1ccc(C=CC(=O)c2ccc(-n3c(C)nc4c(cnn4-c4ccccc4)c3=O)cc2)cc1`, 31.6% (inactive).
Same read-out and setting: as for `O=C(c1ccc(O)cc1)C1[C@H](c2ccccc2Br)[C@@H](c2ccccc2)NC12C(=O)Nc1ccc(Cl)cc12` (stereo not given in full), the figure is -20.7% (active); as for `O=C(c1ccccc1)n1ccc(-c2cc3cc(Br)ccc3oc2=O)n1`, 27.9% (inactive); as for `C#Cc1ccc(S(=O)(=O)Nc2cccc(-c3csc(NC(C)=O)n3)c2)cc1`, 69.4% (inactive).
Turning to `O=C(N/N=C/c1ccc(-c2cccc([N+](=O)[O-])c2)o1)c1[nH]c2ccc(Br)cc2c1-c1ccccc1`, the growth was 7.57% (active).
Same read-out and setting: as for `O=C(Nc1nc2ccc([N+](=O)[O-])cc2s1)Nc1cc(Cl)ccc1I`, the figure is -48.7% (active); as for `C=C(c1ccc(OC)c(N)c1)c1cc(C)nc2ccccc12`, 10.5% (inactive); as for `CNC(=O)c1cccc(N2CCc3c2ccc(NC(=O)Nc2ccc(N4CCN(C)CC4)c(C(F)(F)F)c2)c3F)c1`, -88.1% (active).
Same read-out and setting: as for `COc1ccc([C@H]2C(C(=O)c3ccc(Cl)cc3)C3(N[C@@H]2c2ccccc2)C(=O)Nc2ccc(Br)cc23)cc1` (stereo not given in full), the figure is -5.82% (active); as for `CN1CCN(Cc2ccc(C(=O)Nc3cccc(Nc4ccc5cc(O)ccc5n4)c3)cc2C(F)(F)F)CC1`, -48% (active); as for `Brc1ccc(/C=N/Nc2ncnc3sc4c(c23)CCN(Cc2ccccc2)C4)cc1`, 50.2% (inactive).
The same measure, in the same setting: as for `COc1ccc(C(C)=C(c2ccc(OCCCN(C)C)cc2)c2ccc(OCCCN(C)C)cc2)cc1`, the figure is -85.5% (active); as for `C=C(C)[C@@H]1CC[C@]2(C(=O)OC)CC[C@]3(C)[C@H](CC[C@@H]4[C@@]5(C)CC[C@H](N)C(C)(C)[C@@H]5CC[C@]43C)[C@@H]12`, -82.3% (active).
Turning to `CS(=O)(=O)Nc1ccc(-c2ccc3c(c2)ncn3-c2ccc(NC(=O)Nc3ccc(Br)cc3)cc2)cc1`, the growth was 2.79% (active).
`CCCS(=O)(=O)c1oc(-c2ccc(F)cc2)nc1S(=O)(=O)c1ccc(F)cc1`: the growth is 41.8% (inactive).
Same read-out and setting: as for `CC(C)CCSc1nc(NC2CC2)c(C#N)c(-c2ccc(C(C)C)cc2)n1`, the figure is 107% (inactive); as for `Cc1ccc(-c2nc3ccc(C(=O)N=Nc4c(O)[nH]c5ccc([N+](=O)[O-])cc45)cc3[nH]2)cc1`, 104% (inactive).
